# Experimental data: the supplement of paper PMC11001985
# Compound: C#CCNC(=O)CCSSCCC(=O)NCCc1ccc(C=O)c(C=O)c1
# Test: lysine labeling ratio R10:1 (500 µM / 50 µM probe), SILAC-ABPP in living cells; higher = lower intrinsic lysine reactivity toward the probe, active = 2 or less
# Settings: HeLa; probe concentrations 500 vs 50 µM
# Summary of the method: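 Forward and reverse SILAC label swaps were used with living light and heavy HeLa cells in PBS at room temperature, which were given an alkyne-tagged, disulfide-linked lysine probe at 50 µM or 500 µM. R is the per-lysine filtered median high-probe/low-probe MS1 peptide ratio, with the median then taken across both swap directions. Values are limited to 20.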
# Chain of UniProt P35579 (P35579 whole entry): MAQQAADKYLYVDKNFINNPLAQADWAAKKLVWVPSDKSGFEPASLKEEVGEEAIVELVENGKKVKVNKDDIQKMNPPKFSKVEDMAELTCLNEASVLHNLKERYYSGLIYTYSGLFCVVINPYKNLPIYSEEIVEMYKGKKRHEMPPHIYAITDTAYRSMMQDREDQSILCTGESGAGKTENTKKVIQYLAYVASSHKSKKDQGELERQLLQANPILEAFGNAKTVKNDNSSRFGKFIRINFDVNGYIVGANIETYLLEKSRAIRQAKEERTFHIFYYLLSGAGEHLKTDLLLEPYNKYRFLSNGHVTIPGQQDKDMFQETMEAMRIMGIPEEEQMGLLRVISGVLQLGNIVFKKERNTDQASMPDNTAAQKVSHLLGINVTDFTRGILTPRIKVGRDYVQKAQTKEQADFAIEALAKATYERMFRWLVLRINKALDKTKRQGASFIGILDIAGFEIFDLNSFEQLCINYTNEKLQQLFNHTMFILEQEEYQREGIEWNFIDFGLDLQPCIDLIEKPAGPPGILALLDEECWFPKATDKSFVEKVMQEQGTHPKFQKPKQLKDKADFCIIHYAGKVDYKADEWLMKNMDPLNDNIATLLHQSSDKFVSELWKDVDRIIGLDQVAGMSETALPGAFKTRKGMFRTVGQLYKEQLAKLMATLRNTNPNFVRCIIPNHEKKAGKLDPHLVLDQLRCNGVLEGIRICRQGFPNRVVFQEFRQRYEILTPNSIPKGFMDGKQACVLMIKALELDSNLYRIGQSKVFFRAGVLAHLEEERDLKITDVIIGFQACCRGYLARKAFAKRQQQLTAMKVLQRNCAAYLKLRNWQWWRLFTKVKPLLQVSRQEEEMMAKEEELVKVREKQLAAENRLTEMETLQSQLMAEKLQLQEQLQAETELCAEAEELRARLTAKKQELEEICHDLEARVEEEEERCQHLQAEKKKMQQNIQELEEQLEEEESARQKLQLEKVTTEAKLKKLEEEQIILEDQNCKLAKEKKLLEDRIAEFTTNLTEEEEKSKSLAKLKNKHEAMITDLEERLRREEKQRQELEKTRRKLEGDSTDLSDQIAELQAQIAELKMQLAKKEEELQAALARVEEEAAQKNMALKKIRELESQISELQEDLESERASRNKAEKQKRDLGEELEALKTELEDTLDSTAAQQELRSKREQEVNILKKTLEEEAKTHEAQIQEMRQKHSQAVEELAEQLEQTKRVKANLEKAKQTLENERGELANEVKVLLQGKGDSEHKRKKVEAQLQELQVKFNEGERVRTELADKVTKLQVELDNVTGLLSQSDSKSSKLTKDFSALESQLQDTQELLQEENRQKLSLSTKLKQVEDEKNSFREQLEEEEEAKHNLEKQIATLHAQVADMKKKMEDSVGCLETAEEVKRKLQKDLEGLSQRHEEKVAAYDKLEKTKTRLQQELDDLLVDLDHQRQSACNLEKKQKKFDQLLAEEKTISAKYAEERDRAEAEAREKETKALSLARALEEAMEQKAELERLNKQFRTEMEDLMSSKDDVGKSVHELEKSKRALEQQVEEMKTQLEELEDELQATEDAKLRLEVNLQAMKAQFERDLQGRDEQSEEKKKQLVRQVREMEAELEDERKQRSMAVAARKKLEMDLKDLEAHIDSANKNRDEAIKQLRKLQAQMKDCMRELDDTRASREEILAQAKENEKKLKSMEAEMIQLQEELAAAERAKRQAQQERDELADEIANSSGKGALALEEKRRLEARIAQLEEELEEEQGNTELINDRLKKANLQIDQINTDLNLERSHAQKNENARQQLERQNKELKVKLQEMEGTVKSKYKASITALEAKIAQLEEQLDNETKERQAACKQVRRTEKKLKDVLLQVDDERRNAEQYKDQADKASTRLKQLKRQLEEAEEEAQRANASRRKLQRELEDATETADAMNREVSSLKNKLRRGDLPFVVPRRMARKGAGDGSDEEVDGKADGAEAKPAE
# Chain of UniProt Q9Y624 (Q9Y624 whole entry, stated change not applied): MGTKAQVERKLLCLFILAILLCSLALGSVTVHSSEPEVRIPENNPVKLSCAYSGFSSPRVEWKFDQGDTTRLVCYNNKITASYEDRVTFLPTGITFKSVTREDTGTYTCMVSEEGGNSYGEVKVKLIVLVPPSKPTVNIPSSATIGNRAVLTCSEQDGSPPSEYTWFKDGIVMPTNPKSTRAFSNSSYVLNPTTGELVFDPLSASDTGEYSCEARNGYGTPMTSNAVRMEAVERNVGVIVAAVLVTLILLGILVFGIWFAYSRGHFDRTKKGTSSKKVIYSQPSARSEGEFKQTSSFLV
# Chain of UniProt P54289 (P54289 whole entry): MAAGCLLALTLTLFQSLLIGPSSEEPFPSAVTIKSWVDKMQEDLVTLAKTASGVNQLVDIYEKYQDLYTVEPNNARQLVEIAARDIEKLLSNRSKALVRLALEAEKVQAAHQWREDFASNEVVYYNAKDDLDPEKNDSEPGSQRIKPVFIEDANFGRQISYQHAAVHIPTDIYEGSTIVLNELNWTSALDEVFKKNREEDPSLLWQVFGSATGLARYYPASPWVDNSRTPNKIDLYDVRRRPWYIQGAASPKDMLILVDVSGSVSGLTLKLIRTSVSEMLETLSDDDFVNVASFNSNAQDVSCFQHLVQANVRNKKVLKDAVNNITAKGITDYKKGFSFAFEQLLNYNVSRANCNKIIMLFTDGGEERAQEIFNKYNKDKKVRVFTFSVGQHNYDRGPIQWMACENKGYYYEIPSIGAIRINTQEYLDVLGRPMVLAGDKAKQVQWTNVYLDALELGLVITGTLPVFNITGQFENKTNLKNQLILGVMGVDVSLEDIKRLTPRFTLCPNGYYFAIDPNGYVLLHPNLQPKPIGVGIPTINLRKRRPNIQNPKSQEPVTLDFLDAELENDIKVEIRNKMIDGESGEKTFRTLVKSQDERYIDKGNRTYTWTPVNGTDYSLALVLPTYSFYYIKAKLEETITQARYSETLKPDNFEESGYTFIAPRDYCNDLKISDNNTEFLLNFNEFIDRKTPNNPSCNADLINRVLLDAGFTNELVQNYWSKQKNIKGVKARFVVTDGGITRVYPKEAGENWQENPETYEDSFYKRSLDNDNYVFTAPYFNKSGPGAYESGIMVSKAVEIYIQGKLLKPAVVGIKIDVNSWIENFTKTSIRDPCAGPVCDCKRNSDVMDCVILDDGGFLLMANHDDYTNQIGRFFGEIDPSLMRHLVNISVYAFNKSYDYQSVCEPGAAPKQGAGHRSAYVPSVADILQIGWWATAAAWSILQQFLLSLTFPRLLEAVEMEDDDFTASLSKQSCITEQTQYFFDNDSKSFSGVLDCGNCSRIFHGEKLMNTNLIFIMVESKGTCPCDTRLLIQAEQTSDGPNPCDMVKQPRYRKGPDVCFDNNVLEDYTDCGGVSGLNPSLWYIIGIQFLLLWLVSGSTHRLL
# Chain of UniProt P15328 (P15328 whole entry, looked up): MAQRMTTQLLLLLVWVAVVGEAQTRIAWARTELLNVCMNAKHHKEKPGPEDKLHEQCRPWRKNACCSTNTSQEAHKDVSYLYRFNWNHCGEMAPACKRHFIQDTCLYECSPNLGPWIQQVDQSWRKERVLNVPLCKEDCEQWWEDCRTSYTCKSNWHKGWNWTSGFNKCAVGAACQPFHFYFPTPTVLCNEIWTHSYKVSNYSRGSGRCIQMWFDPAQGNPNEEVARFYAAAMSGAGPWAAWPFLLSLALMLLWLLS
# Chain of UniProt P38646 (P38646 whole entry): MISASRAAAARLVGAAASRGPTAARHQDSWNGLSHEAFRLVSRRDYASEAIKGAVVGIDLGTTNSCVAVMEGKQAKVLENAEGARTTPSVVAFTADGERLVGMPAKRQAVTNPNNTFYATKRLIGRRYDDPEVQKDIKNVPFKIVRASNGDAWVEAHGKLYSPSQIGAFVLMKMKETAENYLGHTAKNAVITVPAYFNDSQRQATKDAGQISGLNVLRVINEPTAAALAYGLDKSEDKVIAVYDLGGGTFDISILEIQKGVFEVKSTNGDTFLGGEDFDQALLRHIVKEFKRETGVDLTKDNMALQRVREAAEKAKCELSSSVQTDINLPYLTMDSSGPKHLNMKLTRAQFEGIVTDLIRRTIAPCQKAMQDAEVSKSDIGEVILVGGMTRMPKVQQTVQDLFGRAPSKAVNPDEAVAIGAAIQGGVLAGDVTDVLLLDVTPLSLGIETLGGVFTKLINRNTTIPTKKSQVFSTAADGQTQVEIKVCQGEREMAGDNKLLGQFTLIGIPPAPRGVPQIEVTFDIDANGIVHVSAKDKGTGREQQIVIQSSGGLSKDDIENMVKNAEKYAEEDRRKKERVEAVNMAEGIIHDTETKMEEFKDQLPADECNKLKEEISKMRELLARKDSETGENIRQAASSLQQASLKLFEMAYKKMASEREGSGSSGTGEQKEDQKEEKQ
# Chain of UniProt P02788 (P02788 whole entry): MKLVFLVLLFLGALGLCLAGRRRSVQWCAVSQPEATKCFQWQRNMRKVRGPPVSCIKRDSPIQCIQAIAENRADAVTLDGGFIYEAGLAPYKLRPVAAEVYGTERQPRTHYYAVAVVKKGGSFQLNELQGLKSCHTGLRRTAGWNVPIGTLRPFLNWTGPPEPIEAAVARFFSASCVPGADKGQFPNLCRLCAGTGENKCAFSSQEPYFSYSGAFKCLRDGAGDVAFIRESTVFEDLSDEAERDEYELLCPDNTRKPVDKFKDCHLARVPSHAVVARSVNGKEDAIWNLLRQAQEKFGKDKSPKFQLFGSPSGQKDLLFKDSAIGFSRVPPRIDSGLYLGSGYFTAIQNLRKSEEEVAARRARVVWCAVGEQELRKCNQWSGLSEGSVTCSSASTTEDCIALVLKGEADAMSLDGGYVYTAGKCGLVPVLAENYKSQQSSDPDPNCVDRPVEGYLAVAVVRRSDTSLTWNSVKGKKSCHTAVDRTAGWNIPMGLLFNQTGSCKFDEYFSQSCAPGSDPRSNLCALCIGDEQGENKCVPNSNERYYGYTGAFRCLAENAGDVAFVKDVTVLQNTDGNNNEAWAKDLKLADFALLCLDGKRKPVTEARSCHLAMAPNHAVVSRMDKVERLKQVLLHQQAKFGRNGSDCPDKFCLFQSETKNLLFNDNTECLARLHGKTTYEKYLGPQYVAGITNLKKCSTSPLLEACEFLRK
row,Target,lysine labeling ratio R10:1
1,FLNA (lysine site: K1375) (UniProt P21333),2.93 (inactive)
2,UniProt P62258 (lysine site: K125),1.05 (active)
3,F11R (lysine site: K78) (UniProt Q9Y624),3.33 (inactive)
4,UniProt Q9UHN6 (lysine site: K1262),2.6 (inactive)
5,HSPA9 (lysine site: K345) (UniProt P38646),1.17 (active)
6,FOLR1 (lysine site: K41) (UniProt P15328),1.41 (active)
7,UniProt P62750 (lysine site: K152),4.64 (inactive)
8,UniProt Q9UKX5 (lysine site: K256),5.46 (inactive)
9,GAPDH (lysine site: K334) (UniProt P04406),5.36 (inactive)
10,MYH9 (lysine site: K1775) (UniProt P35579),3.47 (inactive)
11,CD63 (lysine site: K194) (UniProt P08962),2.39 (inactive)
12,NUMA1 (lysine site: K1024) (UniProt Q14980),1.17 (active)
13,FAT1 (lysine site: K1542) (UniProt Q14517),2.78 (inactive)
14,MYH9 (lysine site: K1724) (UniProt P35579),1.66 (active)
15,HSPD1 (lysine site: K369) (UniProt P10809),2.45 (inactive)
16,F11R (lysine site: K47) (UniProt Q9Y624),5.07 (inactive)
17,LGALS1 (lysine site: K130) (UniProt P09382),2.14 (inactive)
18,UniProt P08727 (lysine site: K370),3.4 (inactive)
19,UniProt Q15149 (lysine site: K2025),4.19 (inactive)
20,UniProt P59998 (lysine site: K44),7.73 (inactive)

row,Target,lysine labeling ratio R10:1
1,ITGB1 (lysine site: K87) (UniProt P05556),2.04 (inactive)
2,UGT8 (lysine site: K195) (UniProt Q16880),1.49 (active)
3,BCAP31 (lysine site: K204) (UniProt P51572),1.82 (active)
4,ITGA1 (lysine site: K849) (UniProt P56199),0.921 (active)
5,PDCD6IP (lysine site: K640) (UniProt Q8WUM4),0.892 (active)
6,UniProt Q15149 (lysine site: K2182),1.67 (active)
7,FRAS1 (lysine site: K3209) (UniProt Q86XX4),2.67 (inactive)
8,ALDOA (lysine site: K330) (UniProt P04075),2.76 (inactive)
9,PLOD3 (lysine site: K89) (UniProt O60568),5.28 (inactive)
10,RPL35A (lysine site: K73) (UniProt P18077),3.82 (inactive)
11,PPA1 (lysine site: K176) (UniProt Q15181),1.88 (active)
12,CACNA2D1 (lysine site: K586) (UniProt P54289),2.9 (inactive)
13,UniProt P46781 (lysine site: K11),4.03 (inactive)
14,UniProt P62244 (lysine site: K32),4.35 (inactive)
15,FASN (lysine site: K436) (UniProt P49327),5.67 (inactive)
16,PTPRB (lysine site: K718) (UniProt P23467),1.5 (active)
17,PGAM1 (lysine site: K39) (UniProt P18669),3.67 (inactive)
18,CACNA2D1 (lysine site: K577) (UniProt P54289),4.82 (inactive)
19,RUVBL2 (lysine site: K427) (UniProt Q9Y230),2.02 (inactive)
20,LTF (lysine site: K320) (UniProt P02788),1.48 (active)
